NPC1 prom act: activates the NPC1 promoter. Huh7 NPC1 promoter luciferase reporter, 24 h. Potency, µM (doses to about 9.22 µM), for the others: top-dose activation, usual class: activators. 2.4% of 320,000 active; further: % of control where 0% means no effect; nearly all actives have a fitted effect of over 60% in size
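In 1536-well qHTS, Huh7 cells harboring an NPC1 promoter–luciferase construct received compound for 24 h; activation was quantified by luminescence following luciferase reagent addition.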
Rab9 prom act: activates the Rab9 promoter | Huh7 Rab9 promoter-luciferase reporter, luminescence, 24 h | Potency, µM (titrated, usually from 9.22 µM), for inactives: top-dose activation, negative = inhibition, most hits filed as activators | 2.8% of 320,000 active | AID 485297; further: % of control where 0% means no effect; nearly all actives have a fitted effect of over 60% in size
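Using Huh7 cells stably transfected with Rab9 promoter–luciferase, compounds were incubated 24 h at 37 °C, 5% CO2; luciferase luminescence was read 10 min after reagent addition.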
SMN2 splice up: SMN2 splice variant enhancement | HEK293 SMN2-luciferase splicing reporter, luminescence, 30-36 h | Potency, µM (doses to about 46.1 µM), for the others: at the top dose activity change, positive = activation, most hits filed as activators | 2.8% of 210,000 active; further: % of control where 0% means no effect; nearly all actives have a fitted effect of over 55% in size
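HEK293 cells carry an SMN2 minigene-luciferase reporter in which exon 7 inclusion puts luciferase in frame. Cells were seeded at 2000 cells/well, attached for 10-12 hours, then exposed to compounds for 30-36 hours at 37C before ONE-Glo luminescence.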
ELG1 genotoxic: inducers of genotoxicity in HEK293T ELG1-luciferase cells; HEK293T ELG1-luciferase reporter, luminescence, 16 h; Potency, µM (highest dose often 46 µM), for inactives: top-dose activity change, positive = activation, usual class: activators; 1.3% of 330,000 active; further: % of control where 0% means no effect; nearly all actives have a fitted effect of over 60% in size
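HEK293T cells expressing luciferase-tagged ELG1 were treated with compound or DMSO for 16 hr at 37°C. Luciferase activity was then read after 30 min with ONE-Glo at room temperature; rising signal flags genetic stress.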
FLuc modulator: counter-screen for miR-21 project: firefly luciferase inhibitors or activators; purified FLuc, Km substrates, luminescence inhibition; Potency, µM (series often up to 57.5 µM), without a hit: at the highest dose activity change, negative = inhibition, most hits filed as inhibitors; 6.9% of 360,000 active; AID 588342;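 further: plate controls were vehicle for no effect and reference inhibitor for full effect; nearly all actives have a fitted effect of over 55% in size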
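Purified P. pyralis luciferase, 10 nM final, with Km-level 10 uM D-luciferin and 10 uM ATP in 50 mM Tris acetate pH 7.5, 10 mM Mg acetate, 0.01% Tween-20, 0.05% BSA; 6-point qHTS titration about 60 µM downward; luminescence read.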
ELG1 repair inh: inhibitors of ELG1-dependent DNA repair in HEK293T cells; Potency, µM (highest dose often 46.1 µM), for the others: top-dose activity change, negative = inhibition, actives largely listed as inhibitors; HEK293T ELG1-luciferase reporter, luminescence, 16 h; DNA damage induced by 5-fluorouridine; 2.3% of 330,000 active; further: on the % scale 0 is the no-effect control and ±100 the full control effect; nearly all actives have a fitted effect of over 55% in size
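Reporter activity after DNA damage by 5-fluorouridine is monitored. Compound-treated cells incubate 16 hr at 37 °C, then ONE-Glo is added for 30 min before luminescence reading.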
ELG1 FLuc counter: luciferase inhibition in cell-free luciferin readout for ELG1 hits; AID 624247; cell-free firefly luciferase luminescence counter-screen, ViewLux; 3% of 350 active; shares compounds with ELG1 repair inh; Potency, µM (doses to about 46.1 µM), without a hit: at the top dose activity change, negative = inhibition, actives largely listed as inhibitors; further: on the % scale 0 is the no-effect control and ±100 the full control effect
ELG1-Luc inh: inhibits ELG1-dependent DNA repair in HEK293T cells, confirmed. shares compounds with ELG1 repair inh. HEK293T ELG1-luciferase levels, luminescence; cells co-treated with 5-fluorouridine. Potency, µM (highest dose often 46.1 µM), for inactives: at the highest dose activity change, negative = inhibition, most hits filed as inhibitors. 68% of 670 active; further: on the % scale 0 is the no-effect control and ±100 the full control effect; nearly all actives have a fitted effect of over 55% in size
Target sequence (Q96QE3 whole entry, looked up): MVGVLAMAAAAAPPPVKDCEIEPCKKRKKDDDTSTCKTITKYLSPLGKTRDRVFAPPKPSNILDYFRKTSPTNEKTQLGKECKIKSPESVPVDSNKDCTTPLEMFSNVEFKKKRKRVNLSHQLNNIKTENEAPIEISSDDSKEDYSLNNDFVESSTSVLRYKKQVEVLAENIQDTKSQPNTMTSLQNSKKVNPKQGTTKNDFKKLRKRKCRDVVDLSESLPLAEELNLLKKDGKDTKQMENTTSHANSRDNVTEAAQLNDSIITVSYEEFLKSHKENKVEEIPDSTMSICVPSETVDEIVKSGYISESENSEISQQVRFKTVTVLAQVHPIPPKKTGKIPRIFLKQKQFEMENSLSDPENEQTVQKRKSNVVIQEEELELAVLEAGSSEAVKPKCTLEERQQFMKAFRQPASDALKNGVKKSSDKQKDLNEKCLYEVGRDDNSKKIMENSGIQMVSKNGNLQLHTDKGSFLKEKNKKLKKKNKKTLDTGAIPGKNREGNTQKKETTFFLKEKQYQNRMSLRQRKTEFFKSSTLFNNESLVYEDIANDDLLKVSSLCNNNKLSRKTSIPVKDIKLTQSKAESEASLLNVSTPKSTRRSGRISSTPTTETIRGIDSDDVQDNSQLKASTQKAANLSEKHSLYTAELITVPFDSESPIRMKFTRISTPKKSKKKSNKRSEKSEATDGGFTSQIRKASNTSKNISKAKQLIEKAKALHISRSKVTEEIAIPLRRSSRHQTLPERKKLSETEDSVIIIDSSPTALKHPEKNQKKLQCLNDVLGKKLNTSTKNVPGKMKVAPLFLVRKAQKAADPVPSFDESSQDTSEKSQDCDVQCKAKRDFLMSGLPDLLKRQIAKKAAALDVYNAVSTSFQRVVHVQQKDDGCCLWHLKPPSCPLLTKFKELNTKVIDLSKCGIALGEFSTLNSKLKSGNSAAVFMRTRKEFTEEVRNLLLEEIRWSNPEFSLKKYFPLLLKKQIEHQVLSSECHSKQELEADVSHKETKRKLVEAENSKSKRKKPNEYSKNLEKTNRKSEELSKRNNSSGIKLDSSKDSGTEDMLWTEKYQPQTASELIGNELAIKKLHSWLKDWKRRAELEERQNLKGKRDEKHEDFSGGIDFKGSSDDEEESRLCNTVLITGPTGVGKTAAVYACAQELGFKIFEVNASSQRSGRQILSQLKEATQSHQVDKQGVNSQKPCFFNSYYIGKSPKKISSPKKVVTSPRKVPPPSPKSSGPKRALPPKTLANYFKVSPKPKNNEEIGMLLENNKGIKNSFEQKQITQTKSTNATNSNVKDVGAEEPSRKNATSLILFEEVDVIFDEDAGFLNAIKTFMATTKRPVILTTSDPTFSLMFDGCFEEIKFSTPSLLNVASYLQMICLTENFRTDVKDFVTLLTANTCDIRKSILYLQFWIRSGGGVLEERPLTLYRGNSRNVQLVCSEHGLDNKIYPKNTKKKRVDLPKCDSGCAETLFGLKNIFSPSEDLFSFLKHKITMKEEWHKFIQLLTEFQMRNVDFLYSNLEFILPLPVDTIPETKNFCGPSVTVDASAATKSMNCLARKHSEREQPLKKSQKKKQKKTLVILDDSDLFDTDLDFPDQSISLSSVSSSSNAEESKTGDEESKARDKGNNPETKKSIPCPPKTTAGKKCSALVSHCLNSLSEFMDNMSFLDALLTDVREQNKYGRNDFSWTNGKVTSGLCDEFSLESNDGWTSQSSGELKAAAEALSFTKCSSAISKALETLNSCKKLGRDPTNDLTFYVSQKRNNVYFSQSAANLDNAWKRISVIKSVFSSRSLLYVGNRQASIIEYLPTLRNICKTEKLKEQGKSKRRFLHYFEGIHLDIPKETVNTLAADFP
ELG1 MMS Luc: confirmation of human ELG1 repair inhibitors, MMS stimulated; shares compounds with ELG1 repair inh; HEK293T luciferase-tagged ELG1 level, MMS stimulated; Potency, µM (titrated, usually from 46.1 µM), for the others: at the highest dose activity change, negative = inhibition, actives largely listed as inhibitors; 53% of 670 active; further: on the % scale 0 is the no-effect control and ±100 the full control effect; nearly all actives have a fitted effect of over 60% in size
ELG1 5-FU: confirmation of ELG1 repair inhibitors: viability with 5FU. shares compounds with ELG1 repair inh. cell viability with 5-FU, ELG1-dependent repair. Potency, µM (highest dose often 46.1 µM), without a hit: top-dose activity change, negative = viability loss, usual class: cytotoxic. 670 tested, under 10 active. AID 624250;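 further: ELG1-luc HEK293T cells cotreated with 5-fluorouridine at 10 µM final; viability measured 16 h after compound addition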
ELG1 MMS viab: confirmation of ELG1 repair inhibitors: viability with MMS. 33% of 670 active. Cell viability with MMS, ELG1-dependent DNA repair. Potency, µM (doses to about 46.1 µM), for the others: top-dose activity change, negative = viability loss, most hits filed as cytotoxic. AID 624251. shares compounds with ELG1 repair inh;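 further: ELG1-luc HEK293T cells co-treated with 10 µM MMS; viability read 16 h after compound addition; on the % scale 0 is the no-effect control and ±100 the full control effect; nearly all actives have a fitted effect of over 60% in size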
ELG1 unstim viab: affects unstimulated cell viability, ELG1 hit counter-screen. shares compounds with ELG1 repair inh. cell viability counter-screen, unstimulated, luminescence. Potency, µM (titrated, usually from 45.9 µM), for inactives: at the highest dose activity change, negative = loss of viability, usual class: cytotoxic. 8% of 900 active. AID 624252;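 further: compound exposure lasted 16 hours before reading; on the % scale 0 is the no-effect control and ±100 the full control effect; nearly all actives have a fitted effect of over 55% in size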
FLuc enzyme: inhibits purified firefly luciferase, counter-screen for ELG1 hits; shares compounds with ELG1 repair inh; purified firefly luciferase, luminescence counter-screen; Potency, µM (top dose mostly 57.5 µM), for inactives: at the highest dose activity, negative = inhibition, hits mostly inhibitors; 10% of 350 active; AID 624253; further: on the % scale 0 is the no-effect control and ±100 the full control effect
The depositor's hits bear a star; ? = inconclusive; . = no result shown. An excerpt weighted towards active compounds, which were near 9.2% of everything screened. The call rests on the fitted dose curve; in most records, active means well fitted curve in the direction sought with a large enough effect; inconclusive means small, poorly fitted or top-dose-only effect, or another doubt; inactive means no such curve, though single readings can be large; an effect the other way counts as inactive or inconclusive. Potency means the concentration at half of the fitted maximal effect.

SMILES	NPC1 prom act	Rab9 prom act	SMN2 splice up	ELG1 genotoxic	FLuc modulator	ELG1 repair inh	ELG1-Luc inh	ELG1 MMS Luc	ELG1 5-FU	ELG1 MMS viab	ELG1 unstim viab	others
O=C(Nc1ccc(N2CCOCC2)cc1)c1cccc(S(=O)(=O)N2CCCCCC2)c1	-9%	-14%	-45%	-2%	-8%	3.3µM*	?	7.9µM*	-1%	7.9µM*	?
COC1=C(N)C(=O)c2nc(-c3nc(C(=O)O)c(C)c(-c4ccc(OC)c(OC)c4O)c3N)ccc2C1=O	-47%	-37%	-100%	-16%	-15%	0.82µM*	1.1µM*	0.04µM*	2.2µM*	0.056µM*	1.1µM*	ELG1 FLuc counter=2.5µM*;FLuc enzyme=-8%
CC(/C=C/C(=O)NO)=C\[C@@H](C)C(=O)c1ccc(N(C)C)cc1	.	.	1.4µM*	.	.	.	.	.	.	.	14µM*	ELG1 FLuc counter=119%;FLuc enzyme=?
COc1cc(OC)cc(-c2c(-c3ccsc3)c3cc(Br)ccc3n2C)c1	0%	1%	.	1%	0%	-1%	.	.	.	.	.
Cc1ccc(C(C)NC(=O)c2ccc3c(c2)OCO3)cc1C (stereo not given)	6%	-1%	.	-2%	-1%	-4%	.	.	.	.	.
CCOC(=O)Cc1c(C)nc2c(C#N)c[nH]n2c1=O	-4%	-2%	18%	-1%	-3%	2%	.	.	.	.	.
c1ccc(CC2CCN(c3ncnc4sccc34)CC2)cc1	-37%	-29%	-41%	-5%	-14%	1.6µM*	23%	1.6µM*	-10%	2µM*	?	ELG1 FLuc counter=31%;FLuc enzyme=?
COc1cccc(NC(c2nnc(-c3ccccc3)o2)c2ccc(F)cc2Cl)c1 (stereo not given)	.	.	-3%	.	-4%	.	.	.	.	.	.
O=C(O)c1coc2ccccc12	-5%	4%	.	-7%	2%	1%	.	.	.	.	.
O=C1NC[C@H](c2ccccc2)OC(=O)[C@H](Cc2ccc(F)cc2)C/C=C\C[C@H]1CC(=O)N(CCO)Cc1ccccc1	.	.	.	-14%	.	1.3µM*	5.6µM*	2.8µM*	?	?	?
CCc1ccc(NC(=O)Cn2c(=O)n(CCc3ccccc3)c(=O)c3sc4ccccc4c32)cc1	.	.	9%	.	-1%	.	.	.	.	.	.
COc1cccc(N2C(=O)C(c3ccccc3)=C(c3nc4ccccc4s3)C2NC(C)=O)c1 (stereo not given)	-4%	-4%	25%	-1%	6%	2.3µM*	3.2µM*	3%	?	-2%	-3%	ELG1 FLuc counter=3%;FLuc enzyme=-16%
COC(=O)[C@H](COC(C)(C)C)NC(=O)O[C@@H]1Cc2cc(OC)ccc2O[C@H]1c1cccc(OC)c1	.	.	-9%	.	.	.	.	.	.	.	.
CCN(CC(=O)NC(C)(C)C)C(=O)C(c1ccccc1)c1ccccc1	-7%	-7%	-13%	-2%	-2%	3%	.	.	.	.	.
CSc1ccc(CCNC(=O)c2c(C)oc3ncn(C)c(=O)c23)cc1	.	.	.	.	-2%	.	.	.	.	.	.
O=C(CN1CCN(CC(=O)Nc2ccccc2Cl)CC1)Nc1ccc2c(c1)OCCO2	-5%	-1%	-7%	-7%	-1%	?	.	.	.	.	.
CC(=O)c1cn(CC(=O)Nc2ccc(C)c(C)c2)c2ccccc12	-12%	-12%	-38%	-5%	1%	2.1µM*	-10%	?	-4%	?	-4%
Cn1cc(C(=O)N/N=C/c2c(O)ccc3ccccc23)ccc1=O	-34%	-41%	-93%	?	-17%	2.3µM*	?	3.1µM*	-15%	14µM*	?
Cc1cccc(C)c1NC(=O)CNC(=O)c1ccc(COc2ccccc2)cc1	-3%	-3%	.	0%	4%	28%	.	.	.	.	.
CCOC(=O)c1c(C)c(C(=O)NCCc2ccc(OC)cc2)c(C)n1CC	.	.	-6%	.	3%	.	.	.	.	.	.
CCN(CC)S(=O)(=O)c1cccc(-c2nnc(SCCCC(=O)c3ccccc3)o2)c1	0%	2%	-34%	-6%	?	?	.	.	.	.	.
CCCNC(=O)c1ccc(N2CCC3(CC2)CC(c2ccccc2)=NO3)c(NC(=O)c2cccc(OC)c2)c1	-2%	-2%	.	-7%	0%	4.6µM*	5µM*	?	?	3%	?
c1ccc(Cn2nnnc2C(c2cccnc2)N2CCN(C3CCCCC3)CC2)cc1 (stereo not given)	11%	-2%	19%	-5%	-7%	3.3µM*	?	?	2%	-2%	-13%
Cc1cc(N/N=C/c2ccc(O)cc2O)c2ccccc2n1	9%	0%	.	5%	1%	27%	.	.	.	.	.
Cc1ccc(-n2nc(CN3CCOCC3)c(-c3ccccc3)c2N)cc1Cl	-1%	-2%	4%	-2%	-5%	1.6µM*	1.4µM*	18µM*	?	25µM*	-1%

Compound activity deposited in PubChem by National Center for Advancing Translational Sciences (NCATS).
